# Inconclusive results are not listed. Values without a mark were called inactive. The source made the active and inactive calls. Calls follow the shape of the full dose curve.
# Assay: qHTS for Inhibitors of Cell Surface uPA Generation: Wild-type Protective Antigen (WT-PrAg) Counterscreen for Cherry-picked Compounds; as to activity (protection): 0% is about no effect
# Conditions: cells, WT protective antigen toxicity counterscreen; series mostly up to 115 µM; activity (protection): at the top concentration
# Potency is read from the fitted curve at half-maximal effect.
SMILES,activity (protection),Potency
COc1ccc2nc(SC(C)C(=O)NC3(C#N)CCCCC3)[nH]c2c1 (stereo not given),-1.42%,
Cc1ccc(C(=O)COc2cc(O)c3c(=O)cc(-c4ccccc4)oc3c2)cc1,-0.241%,
C=C1C(=O)[C@@]23[C@H](O)C[C@@H]4C(C)(C)CC[C@H](O)[C@]4(C)[C@@H]2C[C@H](O)[C@@H]1[C@H]3O,-0.321%,
COc1ccc(CCNC(=O)CSc2nc(N)c3c(C)c(C)oc3n2)cc1OC,-1.24%,
OC(COc1ccc(Br)cc1)CN1CCN(c2ccccc2)CC1 (stereo not given),-0.779%,
COc1ccc(N2CC(C(=O)Nc3nnc(SCCC4OCCO4)s3)CC2=O)cc1 (stereo not given),-0.992%,
CCCCn1c(N)c(N(Cc2ccccc2OC)C(=O)COc2ccc(C)cc2)c(=O)[nH]c1=O,-0.778%,
Cc1cc(C)cc(NC(=O)C(OC(=O)c2ccc(O)cc2)c2ccccc2)c1 (stereo not given),-1.09%,
NC(=O)CC[C@H](NC(=O)c1ccc(F)cc1)C(=O)OCC(=O)Nc1c(F)c(F)c(F)c(F)c1F,-0.726%,
O=C(CNC(=O)N1CC(=O)Nc2ccccc21)Nc1cc(Cl)ccc1Cl,1.67%,
CCOC(=O)C1CCN(S(=O)(=O)c2c[nH]c(=O)[nH]c2=O)CC1,-0.301%,
COc1cccc(C(=O)Cn2c(NCCCO)nc3ccccc32)c1,-0.884%,
Cc1ccc2[nH]c(CN3CCN(C)C(CCO)C3)c(C)c2c1 (stereo not given),6.95%,
CCC(COC)NC(=O)CCc1nnc(Cc2c[nH]c3ccccc23)o1 (stereo not given),-0.706%,
CN(CCCNC(=O)Cn1cccc1C(=O)c1ccccc1)C1CCCCC1,-2.26%,
Cn1cnc([N+](=O)[O-])c1Sc1ccc(Br)cc1,-1.73%,
CCCCCCCCCOC(=O)C1N2C(=O)[C@@H](NC(=O)COc3ccccc3)[C@H]2SC1(C)C (stereo not given in full),-2.25%,
CC(O)[C@H]1CNC(=O)C(=O)N1CCc1cccc(F)c1 (stereo not given in full),1.24%,
CCOc1ccccc1N(CC(=O)Nc1ccc(OC)cc1)S(=O)(=O)c1ccccc1,0.0168%,
CCN1CCCCC(=N/O)/C(=N/O)CCCC1,3.08%,

SMILES,activity (protection),Potency
Cc1ccc(S(=O)(=O)NC(=O)Nc2nccs2)cc1,-1.79%,
O=C(NCc1ccc(F)cc1)c1cc(S(=O)(=O)N2CCCCC2)ccc1N1CCOCC1,-0.974%,
Cc1cccc(NC(=O)c2cc3c(=O)n4ccccc4nc3s2)c1,0.263%,
COc1ccc(OC)c(S(=O)(=O)N2CCN(Cc3ccccc3)CC2)c1,0.596%,
C#CCOCCOCCOCCNc1nc(N2CCOCC2)nc(N2CCN(C(=O)[C@H](CCC(=O)O)n3cc([C@@H](N)CCCCN)nn3)CC2)n1,-0.0828%,
CC1CS(=O)(=O)CCN1N=Cc1ccc([N+](=O)[O-])o1 (stereo not given),-2.06%,
COc1ccc(C(CNC(=O)C(C)Oc2ccc(Br)cc2)N2CCCC2)cc1 (stereo not given),-1.61%,
Cc1ccc(NC(=O)CC2OC(=O)c3ccccc32)cc1S(=O)(=O)N1CCOCC1 (stereo not given),-0.507%,
CC1(CC(=O)N/N=C/c2cc(Br)c(O)cc2O)OCCO1,-2.29%,
CCOC(=O)c1c(C)oc2ccc(OC(=O)COc3c(F)c(F)c(F)c(F)c3F)cc12,-0.307%,
CCOC(=O)C1(CCOc2ccccc2)CCN(Cc2ccc(O)c(OC)c2)CC1,-2.28%,
CC1=CC(C)(C)N2C(=O)C3(NCCc4c3[nH]c3ccccc43)c3cc(C)cc1c32 (stereo not given),,2330 nM (active)
COc1ccc(C2NC(=O)CCC2[N+](=O)[O-])c(OC)c1OC (stereo not given),-1.26%,
COc1cc(CCC(=O)OCC(=O)Nc2ccc(C)cc2Br)cc(OC)c1OC,-1.19%,
O=C(NNC(=O)C1CC(c2cccs2)=NO1)Nc1ccccc1 (stereo not given),0.0009%,
O=c1[nH]c(=O)n(CCc2ccccc2)c(O)c1C=NC1CC1,-0.566%,
Cc1nc(NC(=O)COC(=O)CCc2ccccc2)c(Cl)cc1Cl,-2.5%,
CC(=O)Oc1ccccc1C(=O)Nc1ccccc1C(=O)N1CCCC1,-0.405%,
CC1CN(C(=O)CCC(=O)NCc2ccccc2)c2ccccc2S1 (stereo not given),4.57%,
OCC[C@@H]1C[C@H](O)[C@@H](O)[C@]2(OCCc3ccccc32)O1,-0.757%,

# Source: PubChem BioAssay AID720518 (National Center for Advancing Translational Sciences (NCATS), 2013)
